Reference: the supplement of paper PMC6555819

Tested on: VDR:RXRa (NR concentration 270 nM, RXRa partner concentration 90 nM)
Test: PBM binding z-score (relative to random genomic background probes); higher = stronger binding; sequences stand for … in GC…GCGATTGACAGCGTAGAATGAAGG
Experimental: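 Protein-binding microarray (Agilent 4x180K custom design, double-stranded 60-nt probes: 5' GC cap, 34-nt variable region, 24-nt constant primer region; full probe sequence given). Purified or IVT nuclear receptor:RXRα heterodimers (3:1 NR:RXRα, mostly 270:90 nM) or homodimers were incubated for 1 h in PBS with 2% milk and no ligand, then detected with Alexa488 antibodies. Fluorescence from o1-orientation probes (~5 replicates averaged) was converted to z-scores against 500 random hg19 background probes. Variable regions are seed direct-repeat (DR0–DR5) sites, all their single-nucleotide variants and half-site ablations.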

| Sequence | PBM binding z-score |
| --- | --- |
| CCTACTGGGCCACGAAACGTCATTGATTCAGTGA | -0.697 |
| CGTCCAAGGTCAGAGGGGTCAGTGAATGCCGAGT | 7.48 |
| GCTGCTAGGTCAAGTGATGGTCAGCTAAAGCTCG | 1.63 |
| AGAATGAGGTTACGAAAGATCAGGGAAACGCTTG | 1.52 |
| CATACAGGGTCAGCTAGCCCAGAGTAGGGACGGC | 2.52 |
| CCGACTGGGGCAGAAAGGTTACCATACCATCCGG | 0.836 |
| TTACCAAGGTGAAAGATCGTTGATGCACGCCTTG | 0.0935 |
| TAGCTTAGGTCATGGGCCAGTATACCACGCGAAC | 2.15 |
| CTCGAAAGGTCGGTTGAGGTAAGTATACGGATAA | 1.57 |
| GCATACAGGTGAAACGCAGGTAACTCAGGGTGGC | -0.304 |
| CCAGACAGGTGAGAAGGTAACCCAGCCTCGATTA | -0.04 |
| ACTAGCAGGCCCAGTTTGGGTCACTCAAACAAAG | -0.198 |
| AGTCAAAGTTCCGGACGAGGTAACGTAAAGCACG | -0.357 |
| TCAAGTAGGTTACCAATGGGGCATTCAGCTTTCT | 0.549 |
| ATCTCTAGGTAAAAAGTTCAGTGAAAGAGAGGAC | 1.39 |
| CCTACTGGGCCAAAAACGTCATTGATGCCGATAA | -0.0711 |
| CGTCCAAGTTCAAGGTCAGTGAAAGAGACTCGAA | 3.88 |
| TCTTGTGGATCAAGCAGGTTAAGAAAGCCTGAGT | 0.403 |
| TAGCCTTGGTCATTGGGCCAGTATAGTACGCATC | -0.419 |
| ACAGACAGGTGATGAAGGTAACTGAGGCTATCAT | 0.346 |

| Sequence | PBM binding z-score |
| --- | --- |
| ATATGTAGGTAATCGGGTCATTCAGTTTGCGCAT | 4.7 |
| CAAACTAGGTCAAAGGTCATAGTCGAGCCAACCA | 6.71 |
| GCATATTGGTAATACAAGGTGAAAGTCCGATTGT | -0.16 |
| CGTCCAAGGTCAATGCTAGGTCAGAGAAAGCATT | 4.76 |
| GCAGACAGGTGAAACGAAGGTAACTCAGGGTGGC | -0.301 |
| AGAACGAGGGCAATGAGTTGATAGTACGGGTGGC | 5.53 |
| CATACAGCGTCAGCTAGGCCAGAGTAGGGACGGC | -0.851 |
| CTACCAAGGTGAACAATGTCGTTGATTACTATTC | 1.37 |
| AATACAGGCTCACTAGGCCAGAGTAGGTACGAAT | -0.46 |
| TCGAGTAGGTTAGCCGGGGCATTCAGCCAACATA | 2.46 |
| GCTAGCAGGCCATTTGAGTCACTCAATGACGGGC | -0.568 |
| ATCGAAAGGTCGAAGGTGAGTATGCCCACCCGAA | 2.68 |
| GCTAATAGTTGAAAGGGCAACCGAATGATTCTCG | 0.767 |
| TCTTGTAGTTCAACAGGAGGTTAAGAAAGATCGA | 2.57 |
| TCATATAGGTAAAAGGTGAAAGTCGGTGTGGTAA | 1.82 |
| GCAGACAGGTGAAACGCAGGTAACGCAGGGTGGC | -0.489 |
| CAAACTAGGGCACCGGAAGGTCAAAGTCCGCATG | 3.69 |
| CCTAGCAGGCCTATCTGGGTCACTCAAGGCTTGA | 0.253 |
| GCTAGTTGGTCAGTGAAAGGTCACACACCGGTCG | 4.14 |
| ATCTGTAGGTAACCAAGTTCAGTGAATGCCGAAC | 4.63 |
